PPARg SRC2 recr = agonists of PPARg-SRC-2 recruitment, primary screen, biochemical, HTS | activation, % at 8 µM | 0.34% of 200,000 active | Peroxisome proliferator-activated receptor gamma (Homo sapiens), P37231 | PPARgamma LBD-SRC-2 recruitment;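 further: 0% = vehicle and 100% = reference agonist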
Target sequence (P37231 whole entry, looked up, the tested form may be a part): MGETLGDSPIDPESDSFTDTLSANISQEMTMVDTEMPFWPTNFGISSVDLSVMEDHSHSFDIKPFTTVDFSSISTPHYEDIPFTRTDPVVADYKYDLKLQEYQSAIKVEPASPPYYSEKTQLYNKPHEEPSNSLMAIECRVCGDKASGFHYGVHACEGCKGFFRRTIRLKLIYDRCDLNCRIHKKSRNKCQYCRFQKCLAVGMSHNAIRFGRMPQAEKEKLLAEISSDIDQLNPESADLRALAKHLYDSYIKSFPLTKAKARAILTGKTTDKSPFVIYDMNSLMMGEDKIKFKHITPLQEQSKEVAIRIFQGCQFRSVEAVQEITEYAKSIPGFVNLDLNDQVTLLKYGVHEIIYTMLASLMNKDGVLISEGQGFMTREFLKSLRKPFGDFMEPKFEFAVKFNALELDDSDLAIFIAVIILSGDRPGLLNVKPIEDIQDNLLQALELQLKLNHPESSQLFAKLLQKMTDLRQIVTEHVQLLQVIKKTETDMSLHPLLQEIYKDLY
SRC1 TRFRET art = TR-FRET detection interference compounds, primary screen, artefact control for PPARgamma SRC-1 recruitment agonists, biochemical, TR-FRET emission ratio. TR-FRET ratio at 8 µM. 0.34% of 99,000 active. TR-FRET detection artefact counter-screen; hits give high values; in the data active means TR-FRET ratio above about 2300
TR-FRET SRC-2 ct = TR-FRET signal artefacts, primary screen, artefact control for PPARgamma SRC-2 agonist project, biochemical; TR-FRET artefact counter-screen; hits give high values; TR-FRET ratio at 8 µM; 0.4% of 200,000 active; AID 1049, 2008; in the data active means TR-FRET ratio above about 2000
SRC3 TRFRET art = TR-FRET detection interference compounds, artefact control for PPARgamma SRC-3 recruitment agonists, biochemical, TR-FRET ratio. TR-FRET ratio at 8 µM. 0.39% of 99,000 active. AID 1048, 2008. TR-FRET artefact counter-screen, PPARgamma/SRC-3 format; hits give high values; in the data active means TR-FRET ratio above about 2000
PPARg SRC3 recr = PPARgamma agonists recruiting SRC-3 coactivator, primary screen, biochemical | 0.26% of 200,000 active | activation, % at 8 µM | biochemical PPARgamma/SRC-3 coactivator recruitment assay | Peroxisome proliferator-activated receptor gamma (Homo sapiens), P37231; in the data active means activation above about 23%;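 further: 0% = DMSO and 100% = reference agonist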
PPARg SRC-1 ag = PPARgamma agonists recruiting SRC-1 coactivator, primary screen, biochemical. 0.41% of 200,000 active. PPARgamma-SRC-1 coactivator recruitment biochemical assay. activation, % at 8 µM. Peroxisome proliferator-activated receptor gamma (Homo sapiens), P37231; in the data active means activation above about 19%;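 further: 0% = DMSO and 100% = reference agonist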
PPARg SRC2 conf = agonists of PPARgamma SRC-2 coactivator recruitment, confirmation, biochemical, HTS. 52% of 790 active. AID 1297, 2008. activation, % at 8 µM. biochemical SRC-2 recruitment by PPARgamma. shares compounds with PPARg SRC3 recr;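 further: 0% = vehicle alone and 100% = reference agonist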
PPARg SRC1 conf = PPARgamma agonists recruiting SRC-1 coactivator, confirmation, biochemical. 43% of 790 active. PPARgamma–SRC-1 coactivator recruitment biochemical assay. AID 1300, 2008. activation, % at 8 µM. shares compounds with PPARg SRC3 recr; in the data active means activation above about 20%;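 further: 0% = vehicle wells and 100% = reference agonist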
PPARg SRC3 conf = PPARgamma-driven SRC-3 coactivator recruitment agonists, confirmation, biochemical | activation, % at 8 µM | biochemical PPARgamma-SRC-3 coactivator recruitment, agonist mode | 29% of 790 active | AID 1301, 2008 | shares compounds with PPARg SRC3 recr; in the data active means activation above about 24%;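 further: 0% = vehicle wells and 100% = reference agonist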
Active calls of the source: *; / = no result shown. An excerpt weighted towards active compounds, which were near 0.9% of everything screened. Unless noted, no stated cut-off is given here; in the data, active means activation above about 22%; inactive means the rest.

SMILES | PPARg SRC2 recr | SRC1 TRFRET art | TR-FRET SRC-2 ct | SRC3 TRFRET art | PPARg SRC3 recr | PPARg SRC-1 ag | PPARg SRC2 conf | PPARg SRC1 conf | PPARg SRC3 conf
Cc1cc(NC(=O)c2cccc(Oc3ccccc3)c2)n[nH]1 | 1 | 1904 | 1620 | 1671 | 4 | 6 | / | / | /
COC(=O)c1sc(-c2ccccc2)cc1NC(=O)C1CC1 | 30* | 2544* | 2243* | 2499* | 21 | 33* | 32* | 21* | 18
CCN(Cc1ccncc1)S(=O)(=O)c1ccc(C(C)=O)cc1 | 0 | 2229 | 1646 | 1492 | 0 | 6 | / | / | /
CCN(CC)c1ccc(C=Nc2ccc(C)cc2)c(O)c1 | 11 | / | 1701 | / | 5 | 4 | / | / | /
CCn1c(=O)c(=O)[nH]c2cc(C(=O)Nc3ccc(S(=O)(=O)N4CCCC4)cc3)ccc21 | 10 | / | 1683 | / | 26* | 13 | 3 | 5 | 4
O=c1oc2cc(O)ccc2c2ccccc12 | 47* | / | 2392* | / | 60* | 28* | 30* | 17 | 22
CCc1ccc2nc3sc(C(=O)O)cc3cc2c1 | 0 | 1961 | 1652 | 1779 | 4 | 11 | / | / | /
Cc1cccc[n+]1C1C(c2ccccc2)C(C#N)=C(C(=C=[N-])C#N)NC1(O)C1CC1 (configuration not stated) | 26* | / | 2096* | / | 29* | 15 | 30* | 20* | 19
Cc1cc2cc3c(cc2nc1SCc1ccc(C(=O)O)cc1)OCCO3 | 12 | 1728 | 1513 | 1655 | -6 | 10 | / | / | /
CCSC1=NSC2=NC(=O)/C(=C\c3coc4ccccc4c3=O)C(=N)N12 | 13 | 1609 | 1696 | 1460 | 23* | 8 | 9 | 8 | 20
O=C(C1=C[C@@H](c2ccc(Br)cc2)C[C@@H](OCc2ccc(CO)cc2)O1)N1CCN(Cc2ccc3c(c2)OCO3)CC1 | 4 | 1698 | 1568 | 1678 | 1 | 6 | / | / | /
O=C(Nc1nc(-c2cccs2)c(C(=O)C(F)(F)F)s1)c1ccco1 | 61* | 3540* | 3022* | 3363* | 37* | 41* | 37* | 22* | 25*
O=[N+]([O-])c1ccc(C2Nc3cccc4cccc(c34)N2)cc1 | 17 | 1856 | 1698 | 1578 | 7 | 21* | 5 | 1 | 3
Cc1cccc(N=C2NC(=O)S/C2=C\c2ccco2)c1 | 13 | 2337* | 1634 | 1601 | -1 | 22* | 6 | 9 | 4
CCCSc1nnc2nc3c(nn12)c1ccccc1n3C | 12 | / | 1578 | / | 12 | 3 | / | / | /
Cc1cccc(NC(=O)CSc2ncnc3c2oc2ccccc23)c1 | 19 | / | 1711 | / | 14 | 11 | / | / | /
O=c1cc(-c2ccc3c(c2)OCO3)oc2ccccc12 | 27* | 2778* | 2211* | 1634 | 1 | 33* | 7 | 6 | 4
CCN1C(=O)/C(=C/C=C2/SCCN2C)SC1=S | -2 | / | 1470 | / | 1 | 9 | / | / | /
CCn1c(SC(=O)NC2CCCCC2)nnc1-c1cccs1 | 22* | / | 1842 | / | 29* | 24* | 21 | 19 | 14

Bioassay records as filed in PubChem.
